Source: PubChem (Broad Institute)
T cruzi growth = T. cruzi proliferation inhibition; inhibition, % at 8.34 µM; T. cruzi beta-gal in NIH3T3, GalScreen luminescence, 90 h; 5.9% of 77,000 active;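 active = mean inhibition above about 93%, with at least 55% of replicates each passing it, limit read from the data, passing the limit was not always enough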
Pf Dd2 inh = blocks growth of Plasmodium falciparum Dd2 parasites. P. falciparum Dd2 growth, SYBR Green, 72 h; active compounds read low. activity change, % at 10 µM. 2.3% of 94,000 active. AID 1159554; in the data active = activity change below about -80%
C diff growth = C. difficile growth inhibition; Clostridium difficile clinical isolate growth, OD600, 24 h; active compounds read low; growth activity, negative = inhibition, % at 16 µg/mL (by protocol); 0.25% of 86,000 active; AID 1259249;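 active = mean growth activity at or below -80% and every replicate also at or below -80%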
Hits are given with their value; n = inactive; u = inconclusive; x = no result given; ! = a repeat was not active. Rows were chosen to be rich in hits. Some 6.8% of all compounds tested hit in one or more screens of this group.

SMILES | T cruzi growth | Pf Dd2 inh | C diff growth
C[C@H]1CN([C@@H](C)CO)C(=O)c2cccc(N(C)C)c2O[C@@H]1CN(C)Cc1ccc(C(=O)Nc2ccccc2N)cc1 | n | u | n
Cc1ccc(S(=O)(=O)Nc2ccc3c(c2)C(=O)N([C@H](C)CO)C[C@@H](C)[C@@H](CN(C)S(=O)(=O)c2ccc(F)cc2)OCCCC[C@@H](C)O3)cc1 | x | n | n
CCCNC(=O)N1C[C@@H](C)[C@@H](OC)CN(C)C(=O)c2ccc(NC(=O)CCC)cc2OC[C@@H]1C | n | n | x
CO[C@@H]1CN(C)C(=O)c2ccc(NC(=O)c3ccc(F)cc3)cc2OC[C@@H](C)N(C)C[C@H]1C | n | n | n
CCCC(=O)N1CC2(C1)CN(S(=O)(=O)c1ccc(C)cc1)[C@@H](CO)c1[nH]c3cc(OC)ccc3c12 | x | -87 | n
COCC#Cc1ccc2c(c1)O[C@@H](CN(C)S(=O)(=O)c1cccc(OC)c1)[C@H](C)CN([C@@H](C)CO)S2(=O)=O | n | n | n
C[C@H]1CN([C@@H](C)CO)C(=O)Cc2cc(NC(=O)Nc3ccc(C(F)(F)F)cc3)ccc2O[C@H]1CN(C)CC1CCCCC1 | n | n | n
CCCNC(=O)N[C@@H]1C=C[C@@H](CC(=O)NCCc2ccccc2)O[C@H]1CO | n | n | x
O=C(NCC[C@@H]1CC[C@H](NC(=O)Nc2cc(F)ccc2F)[C@@H](CO)O1)Nc1ccc(F)cc1 | x | x | n
CCCNC(=O)[C@@H]1[C@@H](CO)[C@@H]2Cn3c(ccc(-c4ccccc4F)c3=O)[C@@H]2N1CCC | n | n | n
CC(C)C#Cc1ccc2c(c1)O[C@@H](CN(C)Cc1ccncc1)[C@H](C)CN([C@@H](C)CO)S2(=O)=O | 121 | n | n
C[C@H](CO)N1C[C@H](C)[C@H](CN(C)C(=O)Nc2cccc3ccccc23)Oc2c(NC(=O)Nc3ccc(C(F)(F)F)cc3)cccc2C1=O | n | n | n
COc1ccc(CN2CC3(CCN(C(=O)c4ccccc4)CC3)c3c([nH]c4cc(OC)ccc34)[C@@H]2CO)cc1 | x | -87.6 | n
Cc1noc(C)c1S(=O)(=O)N(C)C[C@@H]1OCCCC[C@H](C)Oc2ccc(N(C)C)cc2C(=O)N([C@H](C)CO)C[C@@H]1C | n | n | n
O=C(C1CCCC1)N1C[C@@H]2[C@H](c3ccccc31)[C@H](CO)N2C(=O)c1cccnc1 | n | n | n
Cc1ccc(S(=O)(=O)Nc2ccc3c(c2)C(=O)N([C@H](C)CO)C[C@@H](C)[C@@H](CN(C)S(=O)(=O)c2ccc(F)cc2)OCCCC[C@H](C)O3)cc1 | x | n | n
N#Cc1ccc(-c2ccc(C3[C@@H]4CN(C(=O)C5CCCCC5)C[C@H]3N4)cc2)cc1 (stereo partly specified) | x | -88.2! | n
COc1ccc(S(=O)(=O)N(C)C[C@H]2OCCCC[C@H](C)Oc3ccc(NC(=O)Nc4cccc5ccccc45)cc3C(=O)N([C@H](C)CO)C[C@H]2C)cc1 | n | -86 | n
C[C@@H]1CN([C@H](C)CO)C(=O)c2ccccc2-c2ccccc2CO[C@@H]1CN(C)Cc1ccc(-c2ccccc2)cc1 | x | -83.0 | n
Cc1ccccc1-c1ccc([C@@H]2[C@@H](CO)N3CCCCN(C(=O)NC4CCCC4)C[C@H]23)cc1 | n | n | n
C[C@@H]1CN([C@@H](C)CO)C(=O)c2cccc(NS(=O)(=O)c3ccc(F)cc3)c2O[C@@H]1CN(C)Cc1ccc(C(=O)Nc2ccccc2N)cc1 | n | -90 | n
COCC#Cc1cnc2c(c1)C(=O)N([C@H](C)CO)C[C@@H](C)[C@H](CN(C)C(=O)c1cnccn1)O2 | n | n | n
C[C@@H]1CN([C@@H](C)CO)C(=O)c2cccc(NC(=O)Nc3ccc(C(F)(F)F)cc3)c2O[C@H]1CN(C)C(=O)Nc1cccc2ccccc12 | n | -88.4 | n
CCc1csc(N2[C@H](C#N)[C@H](c3ccc(-c4cccc(F)c4)cc3)[C@@H]2CO)n1 | n | n | n
O=C(Nc1ccccc1)N1CCCCN2[C@@H](CO)[C@@H](c3ccc(-c4ccccc4F)cc3)[C@@H]2C1 | n | n | n
SMILES | T cruzi growth | Pf Dd2 inh | C diff growth
CN1c2ccc(C3=CCCCC3)cc2[C@@H]2[C@@H](CCN2C(=O)C2CC2)[C@@H]1CO | x | n | n
C[C@H]1CN([C@@H](C)CO)C(=O)c2cc(NC(=O)Cc3cn(C)c4ccccc34)ccc2O[C@H]1CN(C)Cc1ccc(C(=O)Nc2ccccc2N)cc1 | n | n | x
COc1ccc(S(=O)(=O)N2CCCCN3[C@H](CO)[C@@H](c4ccc(C5=CCCC5)cc4)[C@@H]3C2)cc1 | n | n | n
COc1cccc(-c2ccc3c(c2)[C@@H]2[C@@H](CCN2S(=O)(=O)c2cn(C)cn2)[C@H](CO)N3)c1 | n | -82 | n
CC(C)C(=O)Nc1ccc2c(c1)C(=O)N(C)[C@@H]1CC[C@H](CC(=O)NCCCN(C)C)O[C@H]1CO2 | n | n | n
COc1ccc2c3c(n(C)c2c1)[C@H](CO)N(C(=O)Nc1ccc(F)cc1)CC31CCN(Cc2cccnc2)CC1 | x | -90 | n
O=C(CN1CCOCC1)NCC[C@H]1CC[C@@H](NC(=O)Nc2ccc(C(F)(F)F)cc2)[C@H](CO)O1 | n | n | x
C[C@H]1CN([C@@H](C)CO)C(=O)c2cccc(N(C)C)c2O[C@H]1CN(C)C(=O)NC1CCCCC1 | n | n | n
C[C@@H]1CN([C@@H](C)CO)C(=O)c2cc(C#CCN(C)C)cnc2O[C@@H]1CN(C)C(=O)Cc1ccccc1 | x | n | n
O=C(Nc1ccc2c(c1)[C@@H]1C[C@@H](CC(=O)N3CCCCC3)O[C@H](CO)[C@@H]1O2)NC1CCCCC1 | x | n | n
CC(=O)N(C)C[C@H]1Oc2cc(C#Cc3ccccn3)ccc2S(=O)(=O)N([C@H](C)CO)C[C@@H]1C | n | n | n
CC(C)C#Cc1ccc2c(c1)O[C@H](CN(C)Cc1ccncc1)[C@@H](C)CN([C@@H](C)CO)S2(=O)=O | 117 | n | n
COc1ccc(NC(=O)Nc2ccc3c(c2)CC(=O)N([C@H](C)CO)C[C@@H](C)[C@H](CN(C)CC2CC2)O3)cc1 | n | n | n
C[C@@H]1CN([C@H](C)CO)C(=O)c2ccccc2-c2ccccc2CO[C@@H]1CN(C)Cc1ccccc1C(F)(F)F | x | -93 | n
COc1cccc(-c2ccc3c(c2)[C@@H]2[C@@H](CCN2C(=O)C2CCC2)[C@H](CO)N3)c1 | n | n | n
O=C(Nc1ccc(F)cc1)N1CCCCN2[C@H](CO)[C@@H](c3ccc(-c4cccc(F)c4)cc3)[C@@H]2C1 | n | n | n
C[C@H](CO)N1C[C@H](C)[C@H](CN(C)C(=O)NC2CCCCC2)Oc2cc(C#Cc3cccc(F)c3)ccc2S1(=O)=O | x | n | n
Cc1ccc(S(=O)(=O)N2C[C@@H]3N[C@H](C2)C3c2ccc(/C=C/c3ccccc3)cc2)cc1 (stereo partly specified) | x | n | -95!
